Source: PubChem BioAssay (National Center for Advancing Translational Sciences (NCATS))
D2 PAM-1: Beta-Arrestin HTS for Positive Allosteric Modulators of the Human D2 Dopamine Receptor: Potentiators | AID 624464, 2012 | 360,000 compounds, 0.23% hits | potentiation, % (no concentration beside the values) | DiscoveRx D2 beta-arrestin cells, luminescence, 90 min; 100% = 57 uM dopamine signal; in the data active = potentiation above about 50%; inconclusive = mostly about 30% to 49%
Target sequence (P14416 whole entry, looked up): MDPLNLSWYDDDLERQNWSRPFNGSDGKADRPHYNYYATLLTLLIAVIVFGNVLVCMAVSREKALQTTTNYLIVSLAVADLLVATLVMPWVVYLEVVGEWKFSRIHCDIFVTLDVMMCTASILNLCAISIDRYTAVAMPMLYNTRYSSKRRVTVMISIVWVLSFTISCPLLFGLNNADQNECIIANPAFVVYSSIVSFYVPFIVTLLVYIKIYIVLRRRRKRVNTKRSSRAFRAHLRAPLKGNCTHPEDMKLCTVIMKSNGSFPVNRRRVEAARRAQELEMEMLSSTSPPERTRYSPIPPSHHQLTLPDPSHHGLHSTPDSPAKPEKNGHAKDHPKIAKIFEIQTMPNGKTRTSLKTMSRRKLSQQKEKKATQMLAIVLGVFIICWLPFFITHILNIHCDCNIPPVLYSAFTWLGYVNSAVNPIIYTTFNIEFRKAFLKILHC
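D2 cells co-treated with compound plus 50 nM dopamine (EC20) for 90 min at 37 deg C to detect potentiation. Beta-arrestin recruitment was read as enzyme-fragment luminescence after 1 h at ambient temperature. Full response was set by 57 uM dopamine.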
D2 ag-1: Beta-Arrestin HTS for Positive Allosteric Modulators of the Human D2 Dopamine Receptor: Agonists. DiscoveRx PathHunter D2 beta-arrestin, luminescence, 90 min; 100% = 57 uM dopamine signal. activation, % (concentration not given with the values). 360,000 compounds, 0.084% hits. AID 624465, 2012; in the data active = activation above about 40%; inconclusive = between about 15% and that limit
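DiscoveRx PathHunter D2 beta-arrestin cells (2,100/well) attached overnight, then compound-stimulated 90 min at 37 C in HBSS/10 mM HEPES/0.1% Tween-20 buffer; beta-galactosidase complementation read by luminescence after 1 h at ambient temperature. Dopamine 57 uM final (EC100) as control.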
D2 antagonist: HTS Assay for Allosteric Antagonists of the Human D2 Dopamine Receptor: Primary Screen for Antagonists; D(2) dopamine receptor (Homo sapiens), P14416; HEK293 TREx D2 cells, calcium flux, dopamine EC80; inhibition, % at 10 µM; AID 485344, 2010; 340,000 compounds, 2% hits; in the data active = inhibition above about 30%; inactive = below that, where a call was filed
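Calcium mobilization kinetics were recorded at 1 s intervals in tetracycline-induced HEK293 T-REx D2 cells, first for 180 s after compound addition and then 180 s after EC80 dopamine.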
D2 ag-2: HTS Assay for Allosteric Agonists of the Human D2 Dopamine Receptor: Primary Screen for Agonists; D(2) dopamine receptor (Homo sapiens), P14416; HEK293 T-REx D2 cells, calcium flux agonist mode; activation, % at 2 µM; 340,000 compounds, 0.53% hits; AID 485358, 2010;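 active = activation over 3 SD above normal in the single-dose calcium agonist read, cut at about 30% in these data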
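Tetracycline-induced HEK293 T-REx cells with force-coupled D2 receptor, plated overnight at 30 C, loaded with no-wash calcium dye. After a 10 s baseline, compound was pin-added and calcium flux read kinetically for 180 s; calcium rises flagged agonists.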
D2 PAM-2: HTS Assay for Positive Allosteric Modulators of the Human D2 Dopamine Receptor: Primary Screen for Potentiators. D(2) dopamine receptor (Homo sapiens), P14416. HEK293 T-REx D2, calcium flux, EC20 dopamine potentiation. potentiation, % at 10 µM. 340,000 compounds, 0.34% hits;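 active = potentiation over 3 SD above the plate norm, cut at about 30% in these data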
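Calcium flux readout, no-wash dye, 1 read/s. Inducible HEK293 Trex D2 line, overnight 30 C. Compound alone 180 s (agonist flags), then EC20 dopamine, another 180 s to score potentiation.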
Each line names hits and unclear results; the compound was inactive in the other large screens. Shown are actives, neighbours in structure and some others; about 2.4% of the full set was active somewhere.

O=C(Nc1ccc(F)cc1Cl)n1ncc2cc(Cl)ccc21	none (no result: D2 PAM-1, D2 ag-1, D2 antagonist)
Cc1cccc(NC(=O)c2ccc(CNS(=O)(=O)c3ccc4c(c3)C(C)(C)C(=O)N4C)cc2)c1	none (no result: D2 PAM-1, D2 ag-1, D2 antagonist)
Cc1cccc(C(=O)NCC(=O)OC(C)C(=O)Nc2ccc(Cl)cn2)c1 (stereo unspecified)	D2 antagonist 37
COc1cc(/C=N/N(C)C)ccc1OC(=O)c1cccs1	D2 PAM-2 42
COc1ccc(/C=C\C(=O)NCC(=O)N/N=C/c2ccc(O)cc2O)cc1	none
CCCCN(CCCNC(=O)CN1N=C(c2ccccc2)CCC1=O)c1ccccc1	none (no result: D2 PAM-1, D2 ag-1, D2 antagonist)
Cc1ccc(N2CCN(CC3CC=CCC3)CC2)cc1 (stereo unspecified)	D2 antagonist 36
COc1ccc(C(=O)COC(=O)C2COc3ccccc3O2)c(OC)c1 (stereo unspecified)	none (no result: D2 antagonist, D2 ag-2, D2 PAM-2)
COc1ccccc1C=Cc1ccnc2ccccc12	none (no result: D2 antagonist, D2 ag-2, D2 PAM-2)
CCc1cccc(C)c1NC(=O)CSc1n[nH]c(N)n1	none (no result: D2 antagonist, D2 ag-2, D2 PAM-2)
COc1cc(OC)cc(C(=O)NCC(=O)NCc2ccccn2)c1	none (no result: D2 antagonist, D2 ag-2, D2 PAM-2)
Cn1c(=O)c2c(-c3ccccc3)n(-c3cccc(C#N)c3)cc2n(C)c1=O	none (no result: D2 PAM-1, D2 ag-1, D2 antagonist)
CC(=O)Oc1ccc(N(c2ccccc2)S(=O)(=O)c2ccc(C)cc2)cc1	D2 PAM-2 38.7
C[C@@H]1C2CC(C/C2=N\NC(=O)c2ccncc2)C1(C)C (stereo partly specified)	D2 antagonist 35.6
CCc1ccc(OCc2cccc(C(=O)N/N=C\c3cnn(C)c3C)c2)cc1	none
CN(CCCCOc1ccc(F)cc1)Cc1ccccc1	D2 antagonist 33
O=C1/C(=C\c2cc([N+](=O)[O-])ccc2O)SC(=S)N1Cc1ccc(Cl)cc1	D2 ag-2 90
COc1ccccc1/C=C/C=N/NC(=O)c1cc(-c2ccc(C)o2)[nH]n1	none
CCN1CCc2c(C#N)c(NCc3ccccc3)nc(N(CC)CC)c2C1	D2 antagonist 46
CCOc1ccccc1C(=O)NC(C(=O)Nc1cccc(S(N)(=O)=O)c1)C(C)C (stereo unspecified)	D2 antagonist 33
CCc1nc2c(OCc3ccc(C#N)cc3)cccn2c1N(C)C(=O)c1cccs1	none (no result: D2 antagonist, D2 ag-2, D2 PAM-2)
CCN(CC)S(=O)(=O)c1cccc(NC(=O)COC(=O)C2COc3ccccc3O2)c1 (stereo unspecified)	none
Cc1csc(NC(=O)C2CC(=O)N(c3ccc(C)c(C)c3)C2)n1 (stereo unspecified)	D2 antagonist 51
O=C(c1cccc(S(=O)(=O)N2CCCC2)c1)N1CCOCC1	none
CC(C)(C)OC(=O)NCCCCCc1nnc(SCc2ccccc2)o1	D2 antagonist 36
COc1cc(OC)c2cc(C(=O)N/N=C/c3cccc(OC)c3O)[nH]c2c1	none
CC(C)N(C)c1ncnc2c1ncn2[C@H]1CN(Cc2cccs2)C[C@@H](CO)O1	none (no result: D2 antagonist, D2 ag-2, D2 PAM-2)
CS(=O)(=O)N(Cc1ccc(Cl)cc1)c1ccc(C(=O)NCC2CCCO2)cc1 (stereo unspecified)	none
Clc1ccccc1OCCN1CCC(Cc2ccccc2)CC1	D2 antagonist 63
CC1=CC(C)(C)Nc2ccc(OC(=O)CCN3C(=O)c4ccccc4C3=O)cc21	D2 PAM-1 131, D2 ag-1 inconclusive
O=S(=O)(c1ccc(NC(=S)N/N=C/c2ccc(Oc3ccccc3)cc2)cc1)N1CCOCC1	none
CCN(C(=O)COc1ccccc1)c1nnc(-c2cccnc2)s1	D2 antagonist 41
O=C(O)c1ccc(N=Cc2c(O)ccc3ccccc23)cc1	D2 ag-2 39
CC(=O)N1CCN(c2ccccc2NC(=O)c2ccc3ccccc3c2)CC1	D2 antagonist 46
NS(=O)(=O)c1ccc(CCNC(=O)C2COc3ccccc3C2)cc1 (stereo unspecified)	none (no result: D2 PAM-1, D2 ag-1, D2 antagonist)
COc1ccc(OCC(O)CNC(=O)Nc2cc(C)cc(C)c2)cc1 (stereo unspecified)	D2 antagonist 30
COc1cc(C)nc(N2CCCC(C(=O)Nc3cc(Cl)ccc3OC)C2)n1 (stereo unspecified)	D2 PAM-2 81
COc1cccc(C(c2sc3nc(-c4ccco4)nn3c2O)N2CCC(C)CC2)c1 (stereo unspecified)	none (no result: D2 PAM-1, D2 ag-1, D2 antagonist)
O=C(COc1ccc(S(=O)(=O)N2CCOCC2)cc1Cl)NCc1ccccn1	D2 PAM-2 33.6
CCCCN1C(=O)c2ccc(C(=O)Nc3ccccc3N3CCOCC3)cc2C1=O	D2 antagonist 44
CC(C)CNC(=O)NC(=O)COc1ncnc2sccc12	D2 antagonist 37
Cc1c2cnn(-c3ccccc3)c(=O)c2c(C)n1CCCC(=O)Nc1cc(F)ccc1F	none (no result: D2 PAM-1, D2 ag-1, D2 antagonist)
O=C(N/N=C/c1cccc(Oc2ccccc2)c1)c1cc[n+]([O-])cc1	none
O=C(CSCc1ccc(Cl)cc1)NN=C1CCCC1	none
COc1ccc(NC(=O)N2CCCCC2c2cccnc2)cc1 (stereo unspecified)	none
COc1cccc(NC(=O)C2CCN(S(=O)(=O)c3ccc4c(c3)CC(C)N4C(C)=O)CC2)c1 (stereo unspecified)	none
COC(=O)c1[nH]c2cccc(C)c2c1NC(=O)CN1CCN(C(=O)c2ccco2)CC1	none
Cc1cccc(NC(=O)C2CCN(S(=O)(=O)c3cccc4nsnc34)CC2)c1C	none (no result: D2 PAM-1, D2 ag-1, D2 antagonist)
O=C(NNC(=S)Nc1ccccc1Cl)c1ccccc1Br	D2 antagonist 53
COC(=O)CN(c1ccc(F)cc1)S(=O)(=O)c1ccccc1	D2 antagonist 47.5 (no result: D2 PAM-2)
CC1(C(=O)NS(=O)(=O)C2CC2)CCCN(C(=O)c2cccnc2Oc2ccccc2)C1 (stereo unspecified)	none (no result: D2 antagonist, D2 ag-2, D2 PAM-2)
CCNC(=S)NC1CC2CCCC(C1)N2Cc1ccco1 (stereo unspecified)	none
CSc1cccc(NC(=O)C2CC(=O)N(Cc3ccccc3)C2)c1 (stereo unspecified)	none
COCCOc1ccc(C(F)(F)F)cc1NC(=O)c1ccc(C(F)(F)F)cc1	D2 antagonist 59
COc1cccc(N2CCN(c3ncnc4c3[nH]c3ccccc34)CC2C)c1 (stereo unspecified)	none (no result: D2 PAM-1, D2 ag-1)
O=C(NCCN1CCc2ccccc2C1)C1CCN(S(=O)(=O)N2CCCCC2)CC1	D2 ag-2 34.1
COC(=O)c1[nH]c2cccc(OC)c2c1NC(=O)CCN1CCN(c2ccccc2F)CC1	D2 antagonist 74, D2 ag-2 44 (no result: D2 PAM-1, D2 ag-1)
CC(=O)c1ccc(NC(=O)C2CCC(CNS(=O)(=O)c3ccc4c(c3)CCCC(=O)N4)CC2)cc1 (stereo unspecified)	none (no result: D2 PAM-1, D2 ag-1, D2 antagonist)
COC(=O)c1[nH]c2cccc(C)c2c1NC(=O)CN1CCN(c2ccccc2OC)CC1	D2 antagonist 54, D2 ag-2 39
Cc1ccccc1C(=O)Nc1ccnn1C1CCN(CCCc2ccccc2)CC1	D2 ag-1 inconclusive
Cc1cc2nc(CCN(C(=S)NCC3CCCO3)C3CCCC3)[nH]c2cc1C (stereo unspecified)	D2 antagonist 31.2
